Measurements: PubChem BioAssay (NCATS)
Several values for one entry are separate records, joined by “and”; a condition that tells them apart may be missing. Equal values may be shown once. Results filed as inconclusive are left out. Activity calls are given as the source filed them. Unless noted, calls come from the whole dose curve; as a rule, active = well fitted curve in either direction with a large enough effect (not every such curve was filed as active); inconclusive = small, poorly fitted or top-dose-only effect, or another doubt; inactive = flat fitted curve, though single readings scatter.

Assays:
[1] = AP1 Signaling Pathway (AID 357);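 note: ME-180 reporter cells stimulated with EGF at its EC50 level; % is set by controls: 0 for no effect and ±100 for the full control effect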
Summary of the method: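 Modulation of EGF-driven AP-1 transcription was assessed with a beta-lactamase reporter in ME-180 cells. Compound and EC50 EGF were co-incubated 5 hours at 37 °C before 2.5-hour CCF4 loading at room temperature and dual-emission reading.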

[2] = NFAT Signaling Pathway (AID 444); conditions: Jurkat NFAT-bla M1, carbachol, beta-lactamase ratio, 5 h;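 note: carbachol stimulus at about its EC50 of 1 µM final; % is set by controls: 0 for no effect and ±100 for the full control effect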
Summary of the method: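 Jurkat cells carrying an NFAT-driven β-lactamase reporter and co-transfected muscarinic M1 receptor were treated with compound plus carbachol (1 uM final, an EC50 level) for 5 h at 37 °C. CCF4 loading followed for 1 h at RT; 460/530 nm ratio gave %activity.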

[3] = Stat Signaling Pathway (AID 446);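 note: ME-180 cervical cancer cells given 40 pM IL-6 alongside compound; SIE-controlled beta-lactamase reporter measured as 460/530 nm FRET emission ratio; % is set by controls: 0 for no effect and ±100 for the full control effect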
Summary of the method: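 IL-6/STAT signaling read in ME-180 cells via an SIE beta-lactamase reporter. Stimulus was 40 pM IL-6 (its AC50) for 5 hrs, so both activation and inhibition register.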

[4] = molecular target: Glucocorticoid receptor (Homo sapiens) (UniProt P04150); assay: GR-GFP Redistribution (AID 450;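 active = compounds whose dose series gives a full or clear partial fitted curve of increased nuclear translocation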; note: potency is the fitted concentration of half-maximal effect); conditions: U2OS GR-GFP nuclear translocation, laser cytometry, 2 h
Glucocorticoid receptor (Homo sapiens), sequence (P04150 whole entry, looked up, the tested form may be a part): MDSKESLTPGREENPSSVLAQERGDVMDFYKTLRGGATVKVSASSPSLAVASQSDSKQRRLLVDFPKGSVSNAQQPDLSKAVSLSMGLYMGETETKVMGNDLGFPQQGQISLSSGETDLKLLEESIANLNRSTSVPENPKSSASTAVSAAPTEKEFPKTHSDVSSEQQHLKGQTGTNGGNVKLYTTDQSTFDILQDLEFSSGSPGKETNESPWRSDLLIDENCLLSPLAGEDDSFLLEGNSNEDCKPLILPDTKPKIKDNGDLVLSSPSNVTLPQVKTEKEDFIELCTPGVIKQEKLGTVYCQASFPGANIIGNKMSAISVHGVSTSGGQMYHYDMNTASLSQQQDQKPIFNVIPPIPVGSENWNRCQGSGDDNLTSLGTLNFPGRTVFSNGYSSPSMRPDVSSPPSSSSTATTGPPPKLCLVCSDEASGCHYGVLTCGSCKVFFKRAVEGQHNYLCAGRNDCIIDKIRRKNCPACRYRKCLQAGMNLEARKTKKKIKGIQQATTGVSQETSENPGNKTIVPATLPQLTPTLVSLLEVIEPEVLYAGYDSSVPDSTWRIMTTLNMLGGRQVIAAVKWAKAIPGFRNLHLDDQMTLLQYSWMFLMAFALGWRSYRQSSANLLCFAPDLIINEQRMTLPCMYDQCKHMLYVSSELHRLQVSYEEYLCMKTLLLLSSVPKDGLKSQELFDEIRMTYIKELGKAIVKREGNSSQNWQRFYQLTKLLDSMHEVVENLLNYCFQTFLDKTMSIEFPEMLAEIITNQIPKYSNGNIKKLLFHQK

[5] = molecular target: Glucocorticoid receptor (Homo sapiens) (UniProt P04150); assay: GR-EFC Redistribution (AID 451; calls by dose curve; note: potency is the fitted concentration of half-maximal effect); conditions: CHO-K1 GR-EFC translocation, beta-gal luminescence, 2 h
Summary of the method: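 CHO-K1 cells stably expressing nuclear-localized β-gal enzyme acceptor and GR fused C-terminally to the enzyme donor fragment; ligand-driven nuclear translocation restores β-gal by complementation. Compounds titrated up to 46 uM final, 2 h at 37 °C; luminescence read.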

[6] = molecular target: Mitogen-activated protein kinase 10 (Mus musculus) (UniProt Q61831); assay: JNK3 AlphaScreen Assay (AID 530);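 note: kinase came from lysate of stimulated human HepG2 cells; signal reports phosphorylation of biotinylated GST-cJun 1-79 at Ser73 with 10 µM ATP; % is set by controls: 0 for no effect and ±100 for the full control effect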
Summary of the method: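 JNK3 came from HepG2 lysates pre-activated with IL-1beta and TNF-alpha and phosphorylated biotinylated GST-cJun (1-79) at 10 uM ATP, pH 7.6, room temperature. Compounds were titrated. AlphaScreen signal used anti-phospho-cJun (Ser73) antibody.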

[7] = molecular target: Cytochrome P450 1A2 (Homo sapiens) (UniProt P05177); assay: p450-cyp1a2 (AID 410; calls by dose curve;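 note: -100% = full effect of reference inhibitor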)
Cytochrome P450 1A2 (Homo sapiens), sequence (P05177 whole entry, looked up): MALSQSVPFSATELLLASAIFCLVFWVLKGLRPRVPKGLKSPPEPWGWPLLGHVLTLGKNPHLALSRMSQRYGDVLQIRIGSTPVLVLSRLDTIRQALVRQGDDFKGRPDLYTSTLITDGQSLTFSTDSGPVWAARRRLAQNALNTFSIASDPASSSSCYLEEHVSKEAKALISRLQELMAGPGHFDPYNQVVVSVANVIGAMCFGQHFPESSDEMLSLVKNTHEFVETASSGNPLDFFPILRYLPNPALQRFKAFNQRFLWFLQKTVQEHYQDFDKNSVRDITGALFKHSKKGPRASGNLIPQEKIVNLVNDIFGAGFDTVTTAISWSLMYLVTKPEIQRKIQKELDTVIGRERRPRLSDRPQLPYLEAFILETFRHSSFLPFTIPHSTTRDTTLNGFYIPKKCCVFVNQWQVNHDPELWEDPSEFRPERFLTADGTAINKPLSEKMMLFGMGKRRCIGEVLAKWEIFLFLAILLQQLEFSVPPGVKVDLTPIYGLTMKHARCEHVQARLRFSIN
Summary of the method: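 Human CYP1A2 (20nM) demethylated Luciferin-ME at its Km (100uM) in 100mM KPO4. After 10 min compound preincubation, NADPH regeneration ran the reaction 60 min at room temperature. Luciferin was read by luminescence, normalized to 57 uM furafylline.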

Cn1cnc2c1c(=O)[nH]c(=O)n2C
inactive: outcome [1] | activity change, negative = inhibition ([2]; at 17.2 µM (top of the series)) -1.3% and 20% | activity change, negative = inhibition ([2]; at 38 µM (top of the series)) 4.74% | outcome [3] | Potency [4] > 46 µM and > 20.6 µM | Potency [5] > 46 µM and > 20.6 µM | outcome [6]

CN(C)CCOC(c1ccccc1)c1ccccc1
inactive: outcome [1] | outcome [3] | outcome [6]

CCCNCC(O)COc1ccccc1C(=O)CCc1ccccc1 (stereo not given)
inactive: outcome [1] | outcome [3]

CCCCc1oc2ccccc2c1C(=O)c1cc(I)c(OCCN(CC)CC)c(I)c1
inactive: outcome [1] | activity change, negative = inhibition ([2]; at 17.2 µM (top of the series)) 4.27% | outcome [3] | outcome [6]

O=C(C1CCCCC1)N1CC(=O)N2CCc3ccccc3C2C1 (stereo not given)
inactive: outcome [1] | activity change, negative = inhibition ([2]; at 17.2 µM (top of the series)) -4.85% and -1.54% | outcome [3] | Potency [4] > 20.6 µM

CN(Cc1cnc2nc(N)nc(N)c2n1)c1ccc(C(=O)N[C@@H](CCC(=O)O)C(=O)O)cc1
inactive: Potency [7] | outcome [6]

O=C(c1ccc(OCCN2CCCCC2)cc1)c1c(-c2ccc(O)cc2)sc2cc(O)ccc12
inactive: outcome [1] | outcome [3] | Potency [4] > 46 µM and > 20.6 µM | Potency [5] > 46 µM and > 20.6 µM

O=C1c2c(O)ccc(O)c2C(=O)c2c(NCCNCCO)ccc(NCCNCCO)c21
inactive: outcome [3] | Potency [4] > 46 µM and > 20.6 µM | Potency [5] > 46 µM and > 20.6 µM | outcome [6]

COc1ccc(C2CNC(=O)C2)cc1OC1CCCC1 (stereo not given)
inactive: outcome [1] | activity change, negative = inhibition ([2]; at 17.2 µM (top of the series)) -22.4% | outcome [3] | Potency [4] > 20.6 µM

Cc1ccc(C(=O)Nc2ccc(S(=O)(=O)O)c3cc(S(=O)(=O)O)cc(S(=O)(=O)O)c23)cc1NC(=O)c1cccc(NC(=O)Nc2cccc(C(=O)Nc3cc(C(=O)Nc4ccc(S(=O)(=O)O)c5cc(S(=O)(=O)O)cc(S(=O)(=O)O)c45)ccc3C)c2)c1
inactive: outcome [1] | activity change, negative = inhibition ([2]; at 38 µM (top of the series)) -19.8% | Potency [4] > 46 µM | Potency [5] > 46 µM | outcome [6]

OCCN1CCN(CCCN2c3ccccc3Sc3ccc(C(F)(F)F)cc32)CC1
inactive: outcome [1] | outcome [3] | Potency [4] > 46 µM and > 20.6 µM | Potency [5] > 46 µM and > 20.6 µM | outcome [6]

NC(CO)C(=O)NNCc1ccc(O)c(O)c1O (stereo not given)
inactive: outcome [1] | activity change, negative = inhibition ([2]; at 17.2 µM (top of the series)) 13.6% | outcome [3]

O=C(c1ccc(F)cc1)C1CCN(CCn2c(=O)[nH]c3ccccc3c2=O)CC1
inactive: outcome [1] | activity change, negative = inhibition ([2]; at 17.2 µM (top of the series)) -11.4% and -13.2% | outcome [3] | Potency [4] > 46 µM and > 20.6 µM | Potency [5] > 46 µM and > 20.6 µM | outcome [6]

CN(C)c1nc(N(C)C)nc(N(C)C)n1
inactive: outcome [1] | activity change, negative = inhibition ([2]; at 17.2 µM (top of the series)) 2.19% and 4.9% | activity change, negative = inhibition ([2]; at 38 µM (top of the series)) 6.06% | outcome [3] | Potency [4] > 46 µM and > 20.6 µM | Potency [5] > 46 µM and > 20.6 µM | outcome [6]
